ELG1 repair inh: qHTS screen for small molecules that inhibit ELG1-dependent DNA repair in human embryonic kidney (HEK293T) cells expressing luciferase-tagged ELG1; HEK293T ELG1-luciferase reporter, luminescence, 16 h; DNA damage induced by 5-fluorouridine; Potency, µM (series often up to 46.1 µM), for inactives: top-dose activity change, negative = inhibition, most hits filed as inhibitors; actives 2.3% (n = 330,000); AID 504467, 2011; note: % is set by controls: 0 for no effect and ±100 for the full control effect; nearly all actives have a fitted effect of over 55% in size
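Overnight (16 hr) co-exposure of 2,000 cells/well to 5-fluorouridine and compound at 37 °C preceded detection. Luciferase was quantified via ONE-Glo luminescence; loss of signal denotes inhibition.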
NPC1 prom act: qHTS Assay for NPC1 Promoter Activators | Huh7 NPC1 promoter luciferase reporter, 24 h | Potency, µM (highest dose often 9.22 µM), inactives show at the top dose activation, usual class: activators | actives 2.4% (n = 320,000); note: % of control where 0% means no effect; nearly all actives have a fitted effect of over 60% in size
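Cells: Huh7 expressing luciferase under the NPC1 promoter, 1500/well. Seeded 2 h, compound added, incubated 24 h at 37 °C. Luciferase reagent, 10 min ambient, then luminescence.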
SMN2 splice enh: qHTS Assay for Enhancers of SMN2 Splice Variant Expression. Potency, µM (doses to about 46.1 µM), for the others: at the top dose activity change, positive = activation, actives largely listed as activators. actives 2.8% (n = 210,000). HEK293 SMN2-luciferase splicing reporter, luminescence, 30-36 h; note: % of control where 0% means no effect; nearly all actives have a fitted effect of over 55% in size
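HEK293 cells carry an SMN2 […]–luciferase reporter in which exon 7 inclusion puts luciferase in frame. Cells were plated 10-12 h before compound addition, then incubated 30-36 h at 37C. ONE-Glo luminescence was read; sodium butyrate at 4.5 mM final served as control.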
Rab9 prom act: qHTS Assay for Rab9 Promoter Activators; Huh7 Rab9 promoter-luciferase reporter, luminescence, 24 h; Potency, µM (titrated, usually from 9.22 µM), inactives show at the top dose activation, negative = inhibition, usual class: activators; actives 2.8% (n = 320,000); AID 485297, 2010; note: % of control where 0% means no effect; nearly all actives have a fitted effect of over 60% in size
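Steps: seed 1500 Huh7 Rab9-luc cells per well, rest 2 h at 37 °C; add compound in DMSO; incubate 24 h; add luciferase reagent, 10 min ambient; read luminescence.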
ELG1 genotox: qHTS screen for small molecules that induce genotoxicity in human embryonic kidney (HEK293T) cells expressing luciferase-tagged ELG1; HEK293T ELG1-luciferase reporter, luminescence, 16 h; Potency, µM (doses to about 46 µM), for inactives: at the highest dose activity change, positive = activation, usual class: activators; actives 1.3% (n = 330,000); note: % of control where 0% means no effect; nearly all actives have a fitted effect of over 60% in size
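Quantitative HTS format in 1536-well plates. HEK293T ELG1-luciferase reporter cells receive test compound and are incubated 16 hr at 37 °C, 5% CO2; ONE-Glo added, 30 min room temperature, then luminescence read.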
FLuc modulator: qHTS profiling assay for firefly luciferase inhibitor/activator using purifed enzyme and Km concentrations of substrates (counterscreen for miR-21 project). actives 6.9% (n = 360,000). AID 588342, 2011. purified FLuc, Km substrates, luminescence inhibition. Luciferin 4-monooxygenase (Photinus pyralis), P08659. Potency, µM (top dose mostly 57.5 µM), without a hit: at the top dose activity change, negative = inhibition, most hits filed as inhibitors;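 note: plate controls were vehicle for no effect and reference inhibitor for full effect; nearly all actives have a fitted effect of over 55% in size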
Target sequence (P08659 whole entry, looked up): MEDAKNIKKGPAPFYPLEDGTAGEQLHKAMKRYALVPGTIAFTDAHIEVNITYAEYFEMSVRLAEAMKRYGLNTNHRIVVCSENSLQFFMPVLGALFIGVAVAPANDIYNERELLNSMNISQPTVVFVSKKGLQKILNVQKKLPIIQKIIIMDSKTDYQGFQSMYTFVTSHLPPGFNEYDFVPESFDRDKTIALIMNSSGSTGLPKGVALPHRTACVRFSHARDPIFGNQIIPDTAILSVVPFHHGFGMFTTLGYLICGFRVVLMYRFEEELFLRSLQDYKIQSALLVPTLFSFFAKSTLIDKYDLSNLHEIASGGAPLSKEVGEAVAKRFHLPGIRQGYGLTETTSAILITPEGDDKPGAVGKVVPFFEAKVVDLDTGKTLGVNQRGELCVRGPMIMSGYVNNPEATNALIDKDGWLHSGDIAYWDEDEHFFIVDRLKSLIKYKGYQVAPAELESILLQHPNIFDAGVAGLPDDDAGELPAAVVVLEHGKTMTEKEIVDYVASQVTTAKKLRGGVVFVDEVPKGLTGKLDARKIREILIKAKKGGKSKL
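Biochemical qHTS of compounds, final roughly 60 µM downward over six points, against 10 nM purified firefly luciferase using Km concentrations of substrates (10 uM D-luciferin, 10 uM ATP) in Tris acetate pH 7.5 buffer; luminescence output.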
The depositor's hits bear a star; ? = inconclusive; nt = not tested or not shown; [ ] = remark or other dose. Most compounds without a hit are left out; they make up all but 9.2% or so of the library. Calls come from the whole dose curve; as a rule, active = well fitted curve in the direction sought with a large enough effect; inconclusive = small, poorly fitted or top-dose-only effect, or another doubt; inactive = no such curve, though single readings can be large; an effect the other way counts as inactive or inconclusive. Potency is the fitted concentration of half-maximal effect.

SMILES | ELG1 repair inh | NPC1 prom act | SMN2 splice enh | Rab9 prom act | ELG1 genotox | FLuc modulator
COc1ccc(/C=N/c2c(-c3ccco3)nc3ccccn23)cc1OC | ? | ? | -5% | ? | 16% | 0.43µM*
COc1ccc(C(=O)Nc2cccc(OCc3cc(=O)n4c5c(sc4n3)CCCC5)c2)cc1OC | nt | nt | -2% | nt | nt | 2.4µM*
O=C(O)/C=C/c1ccc(S(=O)(=O)Nc2ccc(C(=O)NCC(=O)O)cc2)cc1 | 6% | 1% | 4% | -1% | 0% | 1%
Cc1ccc(C)c(NC(=O)CCCn2nc(C)c3sc4ccccc4c3c2=O)c1 | nt | nt | nt | nt | nt | 8%
CCc1ccccc1NC(=O)Cn1c(=O)n(Cc2ccco2)c(=O)c2ccccc21 | nt | nt | 0% | nt | nt | -4%
CCOC(=O)CSc1nc2ccc(NC(=O)c3ccccc3F)cc2s1 | nt | nt | nt | nt | nt | 15µM*
COc1ccc(/C=C2\SC(=NCc3ccccc3)N(Cc3ccccc3)C2=O)cc1OC | 13µM* | -1% | -12% | -4% | 3% | -1%
CC1CCc2nc(NC(=O)Nc3ccc4c(c3)OCO4)sc2C1 (configuration not stated) | ? | 3.2µM* | nt | 2.5µM* | ? | 1.3µM*
COc1cc2c(cc1OC)CN(c1nc(CN3CCOCC3)nc3sc4c(c13)CCC(C)C4)CC2 (configuration not stated) | 7.3µM* | 1% | 14% | -1% | -12% | -1%
C=CCn1cccc(C(=O)Nc2ccc(OC)cc2OC)c1=O | 5% | 10% | -3% | 18% | 3% | ?
CC(CNC(=O)C(C)(C)C)NC(=O)C(C)(C)C (configuration not stated) | -6% | 0% | -6% | -1% | 1% | 0%
CCCCNC(=O)CNC(=O)c1nn(-c2ccc(OC)cc2OC)c(=O)c2ccccc12 | 8% | -2% | nt | -1% | 2% | -5%
Cc1ccccc1Cn1nc(C)c(NC(=O)c2cc(CC(C)C)on2)c1C | 26µM* | 0% | -26% | -16% | -8% | 0%
COC(=O)CN1C(=O)CSc2ccc(S(=O)(=O)Nc3cccc(C)c3C)cc21 | nt | nt | nt | nt | nt | -11%
Nn1c(-c2ccc(F)cc2)nc2ccccc2c1=O | -17% | -2% | nt | 5% | -1% | -3%
Cc1nc2cc(-c3ccccc3)ccc2o1 | ? | 8% | -12% | 2% | 7% | 12µM*
O=C1c2ccccc2-c2nc3ccccc3cc21 | ? | 3.5µM* | nt | 5µM* | ? | 2.1µM*
CCC(C)Cn1c(C(C)C)nc2ccccc21 (configuration not stated) | -11% | -10% | -2% | -4%[1.84 µM] | -8% | -1%
CCN(CC)S(=O)(=O)c1ccc(N2CCOCC2)c(NC(=O)COc2ccccc2C#N)c1 | 9.2µM* | 0% | 5% | 22% | -11% | -4%
CC(/C=N/NC(=O)c1nnn(-c2nonc2N)c1C)=C\c1ccccc1 | 3% | 28% | nt | 26% | ? | ?
COc1cccc(C(=O)N(C)C(C)c2nc3ccccc3s2)c1 (configuration not stated) | -7% | -1% | nt | 0% | -12% | -1%
CCN(CC)CC(=O)N1c2ccccc2Oc2c(c(=O)n(C)c(=O)n2C)C1c1cccc([N+](=O)[O-])c1 (configuration not stated) | 0% | 6% | nt | -7% | 0% | -1%
Nc1nc(-c2ccccc2)cn1N | ? | 8% | -2% | 6% | -1% | -20%
COCCn1c(SCC(=O)Nc2cccc(NC(C)=O)c2)nc2c([nH]c3ccccc32)c1=O | ? | 5% | nt | 16% | 0% | -1%
CC(C)(C)C1CCc2c(sc(NC(=O)c3noc4c3CCCC4)c2C#N)C1 (configuration not stated) | nt | nt | 5% | nt | nt | -18%
SMILES | ELG1 repair inh | NPC1 prom act | SMN2 splice enh | Rab9 prom act | ELG1 genotox | FLuc modulator
COc1ccc(C(=O)Nc2ccc3ccccc3n2)c(OC)c1OC | ? | ? | nt | ? | 0.33µM* | 0.21µM*
CN(Cc1ccc(Cl)cc1Cl)C(=O)CNC(=O)c1ccc2c(c1)OCO2 | 2% | -2% | nt | -2% | -1% | 3%
Cc1cccc(NCc2nc3ccccc3n2Cc2ccccc2)c1 | ? | 12% | 1% | 4% | 15% | 24µM*
Nc1nc(-c2ccccc2)cn1/N=C/c1ccccc1 | ? | -9% | nt | 0% | ? | 15µM*
CCc1ccc(OCC(=O)Nc2ccc3c(c2)OCCO3)cc1 | ? | 3% | nt | 0% | 15% | 19µM*
Cc1nnc2ccc(-c3ccc(NS(=O)(=O)c4ccc(Cl)s4)cc3)nn12 | ? | -15% | nt | 0% | ? | 11%
Cc1ccc(/C=C\c2nccc3c2[nH]c2ccccc23)cc1 | ? | ? | ? | ? | ? | 1.7µM*
O=C(Nc1nc2ccccc2[nH]1)c1cccc(F)c1 | ? | ? | nt | ? | 2.9µM* | 3µM*
CC(NC(=O)c1ccccc1F)C1CC1 (configuration not stated) | -5% | 1% | nt | -2% | 6% | -1%
CCOc1ccc(Nc2ncnc3c2nc2n3CCCC2)cc1 | nt | nt | nt | nt | nt | 15µM*
Cc1ccccc1C(=O)Nc1ccc2c(c1)CCCN2C(=O)c1cccs1 | ? | 0% | nt | 21% | -7% | -15%
CCc1ccc(S(=O)(=O)Nc2cc3c(cc2C)n(C)c(=O)n3C)cc1 | ? | -32% | nt | -34% | ? | 3%
Cc1cc(N2CCN(C)CC2)ccc1NC(=O)c1c2c(nc3ccccc13)CCN(Cc1ccccc1)C2 | ? | -41% | -70% | -32% | 23µM* | -8%
Cc1ccc(C(=O)N2CCCC(CCC(=O)N3CCN(c4ccccn4)CC3)C2)cc1C (configuration not stated) | 12µM* | 0% | nt | -5% | -8% | -8%
Cc1ccc(/C=N/NC(=O)c2ccc3ccccc3c2)s1 | 12% | -20% | nt | -11% | ? | 27µM*
COc1ccc(-c2cc(C(=O)N3CCN(c4ccccc4)CC3)c3ccccc3n2)cc1 | -24% | -22% | 13% | -9% | 2% | 2.7µM*
CCn1c(SCC(=O)Nc2ccc3c(c2)OCCO3)nnc1-c1cccs1 | 0% | -1% | -2% | 13% | 2% | 11µM*
COc1ccc(/C=N/NC(=O)c2[nH]ncc2Br)c(OC)c1 | ? | 1% | 25% | -8% | 26µM* | 2.4µM*
Nc1c2c(nc3ccc(Br)cc13)N(c1ccccc1)CC2 | 18% | 13% | 16% | 22% | 11% | ?
Cc1ccc(C(=O)Nc2cccc3cccnc23)cc1C | ? | 2.8µM* | nt | ? | ? | 12µM*
